Assay outcomes (PubChem BioAssay)
M1 ag – human M1 muscarinic receptor agonism | CHO-K1 hM1, Fluo-8 calcium fluorescence, agonist mode; 0% DMSO, 100% acetylcholine EC100 | activation, % at 3 µM | hit rate 0.33% among 360,000 | AID 588814;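 active means activation above the run's mean compound activation plus 3 SD, cut at about 16% in these data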;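 further: peak over basal fluorescence ratio within a 140 s kinetic read after compound addition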
Target sequence (P11229 whole entry, looked up): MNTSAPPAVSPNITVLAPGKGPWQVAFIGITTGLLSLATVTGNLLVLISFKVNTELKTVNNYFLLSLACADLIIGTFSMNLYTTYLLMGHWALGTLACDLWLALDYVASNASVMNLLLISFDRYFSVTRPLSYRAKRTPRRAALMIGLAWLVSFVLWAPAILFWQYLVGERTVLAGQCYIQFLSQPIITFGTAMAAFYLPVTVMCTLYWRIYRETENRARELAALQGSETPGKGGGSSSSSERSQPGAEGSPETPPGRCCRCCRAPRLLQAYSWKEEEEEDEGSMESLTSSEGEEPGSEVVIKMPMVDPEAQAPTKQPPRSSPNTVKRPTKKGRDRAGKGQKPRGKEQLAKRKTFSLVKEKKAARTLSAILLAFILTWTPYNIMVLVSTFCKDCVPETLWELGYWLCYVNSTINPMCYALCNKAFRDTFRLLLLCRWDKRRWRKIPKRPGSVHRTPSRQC
M1 antag – human CHRM1 antagonism; P11229; CHO-K1 hM1, Fluo-8 calcium fluorescence, ACh EC80 antagonist; inhibition, % at 3 µM; hit rate 1.3% among 360,000; AID 588852;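 active means percent inhibition above its own plate's cutoff, namely the mean of that plate's compound wells plus 3 SD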;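 further: peak over basal fluorescence ratio during 140 s after agonist addition; 0% = ACh EC80 plus DMSO and 100% = DMSO alone without agonist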
M1 ag parental – M1 agonist counterscreen hit in parental CHO-K1 cells; Fluo-8 calcium fluorescence; scaled to maximal ATP response, vehicle zero; activation, % at 3 µM; hit rate 0.48% among 360,000; AID 602248; in the data active means activation above about 15%;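 further: untransfected CHO-K1 host cells lacking M1 receptor as counterscreen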
CHRM1 PAM – human CHRM1 positive allosteric modulation. P11229. CHO-K1 hM1, Fluo-8 calcium fluorescence, ACh EC20; 0% = ACh EC20, 100% = maximal ACh. activation, % at 3 µM. hit rate 0.088% among 360,000. AID 588819; in the data active means activation above about 19%, passing the limit was not always enough
CHO-K1 Ca antag – nonselective inhibitor or artifact in parental CHO-K1 cells | ATP-induced calcium, Fluo-8 fluorescence | AID 602250 | hit rate 0.6% among 360,000 | inhibition, % at 3 µM;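 active means inhibition above a per-plate cutoff, the plate's mean sample inhibition plus 3 SD, cut at about 24% in these data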;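 further: 0% = DMSO plus EC80 ATP and 100% = DMSO alone without ATP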
CHO-K1 Ca PAM – nonselective activator or artifact in parental CHO-K1 calcium assay | activation, % at 3 µM | ATP EC20, Fluo-8 calcium fluorescence; 0% at ATP EC20, 100% at ATP max | hit rate 0.02% among 360,000 | AID 602247;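 active means activation above the run cutoff, the mean activation of all test compounds plus 3 SD, cut at about 40% in these data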;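 further: peak over basal fluorescence ratio in a 140 s read after ATP addition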
Numbers without * were called inactive. Most compounds without a hit are left out; they make up all but 2.3% or so of the library.

SMILES	M1 ag	M1 antag	M1 ag parental	CHRM1 PAM	CHO-K1 Ca antag	CHO-K1 Ca PAM
Cc1nc2ccc(NS(=O)(=O)c3ccc4c(c3)OCCO4)cc2s1	2.8	31.2*	7.2	-5.9	22.8	-0.7
Cc1nc2c(-c3ccc(F)cc3)c(C)nn2c(C)c1CCC(=O)Nc1ccccc1	-2.2	6.7	0.3	2.5	0.0	-8.1
O=[N+]([O-])c1ccc(-c2nc(Nc3cccc(O)c3)c3ccccc3n2)cc1	-2.7	-3.8	20.3*	1.6	20.6	-6.3
COc1ccc2occ(C(=O)c3coc4ccc(O)c(CN(C)C)c34)c2c1	-2.4	20.0*	4.6	-12.3	5.0	11.2
O=C(NNC(=O)C1CCC1)c1ccc(F)cc1	-0.6	-15.7	0.3	9.1	-13.5	12.2
O=C1CN(C(=O)c2ccccc2)C(c2ccccc2)c2cc(F)ccc2N1 (stereo not drawn)	-9.2	-8.5	4.4	7.8	-13.1	-9.2
CCOc1ccc(NC(=O)c2ccccc2CO)cc1	-5.9	-6.3	0.1	2.6	29.8*	-6.9
COc1ccc(N2CCN(C(=O)C3CC(=O)N(c4ccc(C)cc4)C3)CC2)cc1 (stereo not drawn)	-1.8	-6.2	0.2	2.7	-18.2	17.6
COc1ccc(/C=C/C(=O)OCC(=O)N2c3ccccc3CC2C)cc1 (stereo not drawn)	-4.3	-9.5	1.3	6.0	-11.7	15.9
O=C(CCCCN1CCCCC1)c1ccccc1	-4.0	-2.4	3.4	-2.8	-1.7	4.9
Cc1cccc(N2C(=O)CC(N3CCN(Cc4ccc5c(c4)OCO5)CC3)C2=O)c1 (stereo not drawn)	-5.9	34.8*	-0.3	-13.3	19.8	-5.0
CN(Cc1ccco1)C(=O)c1ccc(CNS(=O)(=O)c2ccc3c(c2)C(C)(C)C(=O)N3C)cc1	0.0	14.6	0.7	-6.1	0.7	11.5
Cc1ccc([C@@H]2C[C@H]3[C@@H](CN2S(=O)(=O)c2ccc(Cl)cc2)C(=O)C[C@@H](c2ccc(C)cc2)N3S(=O)(=O)c2ccc(Cl)cc2)cc1	-2.6	-18.4	1.2	3.9	-16.7	22.1
Cc1cc(C)n(-c2ccc(S(=O)(=O)N3CCOCC3)cc2[N+](=O)[O-])n1	-3.0	-8.1	0.1	6.1	3.3	8.6
CCOc1ccccc1/C=C(/NC(=O)c1ccccc1)C(=O)NC(C)c1ccccc1 (stereo not drawn)	-7.3	2.3	1.3	-3.3	3.1	4.7
CCc1nccn1CCC(=O)N1CCCC(N2CCN(c3cccc(Cl)c3)CC2)C1 (stereo not drawn)	-2.8	-4.7	2.1	5.0	-8.4	1.2
Nc1c(C(=O)Nc2nccs2)sc2nc(-c3cccs3)cc(C(F)(F)F)c12	28.4*	36.8*	26.6*	-5.1	38.1*	5.8
COC(C(=O)Nc1ccc(S(=O)(=O)Nc2ccc(F)cc2)cc1)c1ccccc1 (stereo not drawn)	18.3*	2.8	10.4	6.8	-1.4	36.6
O=C(NCCN1CCOCC1)c1ccc2c(c1)N(Cc1ccccc1F)C(=O)CS2	-2.5	59.1*	0.5	-17.8	-14.1	20.8
O=C(Nc1cccc(C(=O)O)c1)/C(=C\c1cccc([N+](=O)[O-])c1)NC(=O)c1ccc(Br)cc1	-6.3	60.9*	0.1	-21.1	7.5	6.6
CCc1ccc2oc(C(=O)Nc3nonc3CC)c(C)c2c1	-4.3	-12.5	-0.2	-0.6	-8.6	-0.2
COc1ccccc1NC(=O)CN1CC(=O)Nc2ccccc21	-3.7	-8.5	1.4	7.3	-20.0	20.8
CCCn1c(N)c(C(=O)CSc2nncs2)c(=O)[nH]c1=O	-2.2	5.6	0.7	-2.2	-7.8	9.9
Cc1ccccc1NC(=O)c1sc2nc[nH]c(=O)c2c1C	-2.5	3.5	-0.4	11.4	23.9*	-14.2
Cc1cccc(NC(=O)c2nc[nH]c2C(=O)NCCCCCNC(=O)OC(C)(C)C)c1	-2.6	-20.4	0.6	9.6	-13.7	12.3
SMILES	M1 ag	M1 antag	M1 ag parental	CHRM1 PAM	CHO-K1 Ca antag	CHO-K1 Ca PAM
Cn1cc(-c2ccc(C(=O)Nc3cccc(Oc4ccccc4)c3)c3occc23)cn1	2.2	-4.8	1.1	3.8	-13.8	10.6
CC1CN(C(=O)NCc2ccccc2)c2cc(Cl)ccc2O1 (stereo not drawn)	-10.2	4.1	0.1	-4.7	-10.2	11.1
Cc1cc(OCCN2CCC(Cc3ccccc3)CC2)ccc1[N+](=O)[O-]	-6.3	101.0*	3.1	-31.1	-1.5	17.0
CC(CCN1C(Nc2ccccc2)=NC[C@@H]1Cc1ccccc1)c1ccccc1 (stereo partly drawn)	-13.5	36.7*	0.6	-27.4	10.6	-12.6
Cc1c(C(=O)N2CCN(C(c3ccccc3)c3ccccc3)CC2)oc2ccccc12	0.4	1.4	-0.4	-2.8	4.5	-10.7
COc1cccc(CN2CCN(C(=O)c3ccc(-c4ccccc4)cc3)CC2)c1OC	-9.2	-2.7	15.9*	8.2	9.8	9.9
CCN(CC(=O)NCc1cccs1)C(=O)/C=C/c1cc(OC)ccc1OC	-2.0	2.4	-0.5	-4.1	24.5*	-21.9
CCOC(=O)C1CCCN(c2cc(=O)n(-c3ccccc3Cl)c(=O)[nH]2)C1 (stereo not drawn)	29.2*	-5.1	0.3	-3.7	11.6	4.8
OC(CN1c2ccccc2Sc2ccccc21)Cn1nnc2ccccc21 (stereo not drawn)	-3.8	21.2	0.2	-4.9	17.7	-4.0
COc1ccc(N2CCN(C(=O)NC3CC(=O)N(c4ccc(OC)cc4)C3)CC2)cc1 (stereo not drawn)	1.3	2.5	0.3	18.1	-5.2	4.9
CC1=C(C(=O)N(C(C)C)C(C)C)CC(CC(=O)NCCCCc2ccccc2)C(=O)N1CCCN1CCCC1=O (stereo not drawn)	-4.8	8.2	-0.3	-6.2	12.4	-0.8
COc1ccc(C2CCCCCN2C(=O)C2CCN(S(=O)(=O)c3ccc(C)cc3)CC2)cc1 (stereo not drawn)	4.2	8.2	7.2	1.4	-1.4	18.0
Cn1nnnc1SCC(=O)NCCc1ccc(Cl)cc1	1.5	-3.9	0.4	6.1	-7.6	15.9
CCn1c(COc2ccc(C)cc2)nnc1SCc1ccc(C#N)cc1	-7.8	-1.8	0.1	1.1	-26.5	7.9
O=C(CCc1nc2ccccc2c(=O)[nH]1)Nc1nnc(SCc2ccccc2F)s1	-8.4	48.6*	1.1	-26.8	-5.2	2.2
CC(C)c1cccc(OCCN2CCCC2)c1	-7.8	32.7*	0.4	-15.8	10.9	-20.7
Cc1nn(C)c(C)c1N1C(=O)c2cccc3c(N)ccc(c23)C1=O	90.0*	35.1*	63.0*	-21.6	30.8*	-9.9
CCN1CCN(C(=O)c2cc(-c3ccc(Cl)s3)nc3ccccc23)CC1	2.4	12.4	19.1*	0.2	11.8	-8.2
O=c1oc2c3c4c(cc2c(C(F)(F)F)c1CCN1CCOCC1)CCCN4CCC3	25.1*	15.2	25.7*	-3.3	4.4	11.5
CC1(C)Cc2c(sc3ncn(N)c(=N)c23)CO1	-0.5	-16.0	-0.5	9.2	26.8*	-4.5
Cc1ccc(S(=O)(=O)NCCC(=O)N2CCC(C(N)=O)CC2)cc1C	1.5	-20.5	1.5	23.5*	-11.3	7.3
COc1cc2c(cc1OC)CN(CCC(C)c1ccc(Cl)cc1)CC2 (stereo not drawn)	0.3	43.0*	1.0	-19.8	-10.4	9.7
